Compounds with a hit are over-represented: about 0.45% of the library has one in this group of screens.
EPAC2 antag: antagonists of human EPAC2; EPAC2 GEF exchange of Rap1B-BODIPY-GDP, fluorescence; AID 720708; actives 0.18% (n = 360,000); Potency, µM (top dose mostly 114 µM), usual class: inhibitors; note: nearly all actives have a fitted effect of over 45% in size
EPAC2 ag: EPAC2 (human) agonism; AID 720711; actives 0.079% (n = 360,000); EPAC2 activation, biochemical qHTS; response scale: 100% = 6.5 mM cAMP response; Potency, µM (highest dose often 154 µM), usual class: activators; Q8WZA2; note: nearly all actives have a fitted effect of over 50% in size
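Guanine nucleotide exchange by EPAC2 is measured as reduced fluorescence of BODIPY-GDP once it is released from 250 nM Rap1B. Plates are read kinetically for 30 min at room temperature; results are scaled to 6.5 mM cAMP.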
EPAC1 antagonist: antagonists of human EPAC1; O95398; EPAC1 GEF assay, Rap1b-BODIPY-GDP exchange fluorescence; Potency, µM (titrated, usually from 115 µM), most hits filed as inhibitors; actives 0.14% (n = 360,000); AID 720709; note: nearly all actives have a fitted effect of over 50% in size
USP2a inh: USP2a (human) protease inhibition. O75604. actives 0.01% (n = 330,000). Potency, µM (titrated, usually from 38.3 µM), most hits filed as inhibitors. USP2 core, Ub-CHOP2 coupled fluorogenic reporter, 485/531
Target sequence (O75604 whole entry, looked up): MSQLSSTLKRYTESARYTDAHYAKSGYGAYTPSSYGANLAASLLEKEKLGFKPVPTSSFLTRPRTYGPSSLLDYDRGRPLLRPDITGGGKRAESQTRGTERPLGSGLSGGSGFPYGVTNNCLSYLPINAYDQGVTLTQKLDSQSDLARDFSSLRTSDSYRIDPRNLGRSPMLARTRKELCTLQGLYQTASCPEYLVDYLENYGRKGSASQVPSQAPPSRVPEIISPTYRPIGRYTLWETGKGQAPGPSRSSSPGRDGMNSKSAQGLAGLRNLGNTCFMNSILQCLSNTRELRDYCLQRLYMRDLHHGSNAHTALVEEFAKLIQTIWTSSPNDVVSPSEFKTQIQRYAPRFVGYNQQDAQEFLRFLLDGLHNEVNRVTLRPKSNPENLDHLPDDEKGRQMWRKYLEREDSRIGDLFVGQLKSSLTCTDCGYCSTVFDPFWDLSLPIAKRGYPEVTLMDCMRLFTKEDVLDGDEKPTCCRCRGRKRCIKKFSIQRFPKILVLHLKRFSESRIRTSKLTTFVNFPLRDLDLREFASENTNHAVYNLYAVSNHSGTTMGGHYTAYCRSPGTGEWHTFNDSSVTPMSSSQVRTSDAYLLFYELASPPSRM
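Deubiquitinase activity read as fluorescence (485/531 nm) after Ub-CHOP2 cleavage activates the enterokinase reporter on its substrate; USP2 core 10nM, Ub-CHOP2 and substrate 25nM each, 30min compound preincubation then 60min RT; data normalized to NEM, curves fitted.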
EPAC1 ag: EPAC1 (human) agonism. actives 0.073% (n = 360,000). AID 720707. EPAC1 agonist qHTS, biochemical assay; response scale: 100% = response to 6.5 mM cAMP. O95398. Potency, µM (doses to about 154 µM), actives largely listed as activators; note: nearly all actives have a fitted effect of over 60% in size
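Compounds were pinned as a concentration titration into mixtures of EPAC1 (100 nM), BODIPY-GDP-loaded Rap1B (250 nM) and GDP (50 uM). After 5 min at room temperature, fluorescence was followed for 30 min; activity was scaled to 6.5 mM cAMP.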
USP1 inh: inhibitors of human USP1/UAF1 deubiquitinase; recombinant USP1/UAF1, Ub-Rhodamine cleavage fluorescence; O94782; Potency, µM (top dose mostly 57.1 µM), most hits filed as inhibitors; actives 0.23% (n = 390,000); note: nearly all actives have a fitted effect of over 60% in size
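Step one: compound is pinned into 1nM USP1/UAF1 in HEPES pH 7.8 buffer with TCEP. Step two: 15 min room-temperature incubation. Step three: Ub-Rho (150nM final) starts cleavage, tracked by fluorescence over six one-minute reads.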
Numbers stand for hits; - = inactive; ? = inconclusive; . = no result given. Calls come from the whole dose curve; as a rule, active = well fitted curve in the direction sought with a large enough effect; inconclusive = small, poorly fitted or top-dose-only effect, or another doubt; inactive = no such curve, though single readings can be large; an effect the other way counts as inactive or inconclusive.

SMILES	EPAC2 antag	EPAC2 ag	EPAC1 antagonist	USP2a inh	EPAC1 ag	USP1 inh
O=C(Nc1ccccc1)c1ccc2nc(-c3ccco3)c(-c3ccco3)nc2c1	-	-	?	?	-	-
CC(=O)N1CCn2c3c(c4cc(C)ccc42)CCCC31 (stereo not drawn)	-	-	-	-	-	-
CCOc1ccc(C2C(C#N)=C(N)SC(N)=C2C#N)cc1OCC	-	-	-	-	-	32µM
Cc1ccc(N2CCN(C(=O)c3c(C)oc4nc(C)nc(N5CCCC5)c34)CC2)c(C)c1	.	.	.	.	.	-
COCCCn1c(=NC(=O)c2ccccc2)c(C#N)cc2c(=O)n3cccc(C)c3nc21	-	-	-	-	-	-
O=C(NC1(O)C(=O)c2ccccc2C1=O)c1ccc(C(F)(F)F)cc1	?	-	35µM	-	-	16µM
N#Cc1c(-c2ccccc2)nc(SCC(=O)Nc2ccccc2)[nH]c1=O	-	-	-	-	-	-
Cc1ccc(/C=C(\CCC(=O)O)c2nc3ccccc3s2)cc1[N+](=O)[O-]	-	-	79µM	-	-	-
CCN1/C(=C/c2ccc3cc(C)ccc3[n+]2CC)Sc2cc(C)c(C)cc21	-	-	?	-	-	?
Cc1ccc(Cl)cc1-n1ncc2c(N3CCN(Cc4ccccc4)CC3)ncnc21	.	.	.	.	.	-
COc1ccccc1Oc1ccnc2cc(Cl)ccc12	39.8µM	-	-	-	-	-
O=C(COc1ccc(F)cc1)Nc1nccs1	-	35µM	-	-	-	-
Cc1ccc(S(=O)(=O)NC(=O)Nc2ccc(N(C)C)cc2)cc1	-	-	-	-	-	17.8µM
Nc1sc2c(c1C(=O)NCCc1ccccc1)CCCC2	-	-	-	.	-	.
COc1ccc(N/C=C2\CCc3ccccc3C2=O)cc1	-	100µM	-	-	?	?
CCN(CC)c1ccc2cc(-c3nc4ccccc4n3C)c(=O)oc2c1	-	-	-	-	-	?
CC(C)c1ccc(C(=O)N2CCCCC2c2cc(C(=O)NCc3cccnc3)no2)cc1 (stereo not drawn)	-	-	-	.	-	.
CN(c1ccccc1)c1ccc(/C=C(\CCC(=O)O)c2nc3ccccc3s2)cc1[N+](=O)[O-]	79µM	-	?	-	-	-
Cc1ccc(S(=O)(=O)NN2C(=O)/C(=C/c3ccccn3)SC2=S)cc1	-	-	-	-	-	-
CN1/C(=C\C=C2/SC(=S)N(CC(=O)O)C2=O)C(C)(C)c2ccccc21	-	112µM	-	?	63µM	25µM
CCN1C(=O)/C(=C/C=C2/SCCN2C)SC1=S	-	35µM	-	-	100µM	25µM
Cc1cc2ccccn2c1C(=O)c1ccccc1Br	13µM	-	-	-	-	-
CCOC(=O)c1ccccc1NC(=O)Cn1c(=O)n(CCCC(=O)NCc2ccc3c(c2)OCO3)c(=O)c2ccccc21	.	.	.	.	.	-
Cc1cccn2c(=O)c3cc(C#N)c(=NC(=O)c4ccccc4)n(Cc4ccco4)c3nc12	?	-	89µM	.	-	-
Cc1cccn2c(=O)c3cc(C#N)c(=NC(=O)c4ccco4)n(Cc4ccco4)c3nc12	-	-	-	-	-	-
SMILES	EPAC2 antag	EPAC2 ag	EPAC1 antagonist	USP2a inh	EPAC1 ag	USP1 inh
CCC1CN(C(=O)N2CCC(C(=O)NCc3cccc(C)c3)CC2)c2ccccc2O1 (stereo not drawn)	.	.	.	.	.	-
O=c1cccccc1NCc1ccccc1	-	-	-	-	-	-
Cc1nn(-c2cccc(Cl)c2)c2nc(-c3cccnc3)cc(C(F)(F)F)c12	.	.	.	.	.	-
CCN(CC)c1ccc(/C=C(\C#N)C(N)=O)cc1	-	-	-	-	-	-
O=C(COc1ccc2ccccc2c1)Nc1cccc(C(=O)Nc2ccccc2C(=O)O)c1	-	-	45µM	-	-	-
O=C(O)C(c1ccccc1)N1C(=O)/C(=C\c2ccc(O)c(O)c2)SC1=S (stereo not drawn)	22µM	-	32µM	-	-	?
CC(=O)N1c2cc3ccccc3cc2N(C(C)=O)c2cc3ccccc3cc21	-	-	-	.	-	-
N#Cc1c(NC(=O)c2ccc(Br)o2)n(-c2ccccc2)c2nc3ccccc3nc12	?	-	?	-	-	6.3µM
Nn1cnnc1N/N=C/c1ccc(Cl)c([N+](=O)[O-])c1	-	-	16µM	-	-	?
CCOC(=O)c1ccc(N2C(=O)C3C(/C=C/c4ccccc4)OC4(C(=O)c5ccccc5C4=O)C3C2=O)cc1 (stereo not drawn)	-	-	100µM	-	-	-
C[n+]1ccc(/C=C/c2c[nH]c3ccc(F)cc23)cc1	-	?	-	?	-	28µM
Cc1ccc(S(=O)(=O)N2[C@H](CC(=O)c3ccc(F)cc3)OC[C@@H]2C)cc1	-	-	-	.	-	.
O=C(N/N=C/c1cccnc1)c1cc(-c2ccccc2OCc2ccccc2)n[nH]1	-	-	50µM	-	-	-
COc1ccc(C2C(C(C)=O)=C(C)N=c3s/c(=C\c4ccco4)c(=O)n32)c(OC)c1 (stereo not drawn)	-	-	-	-	-	-
COc1ccc(C2=CC3=C(Br)C(=O)C(C)(OC(=O)c4cccs4)C(=O)C3=CO2)cc1 (stereo not drawn)	-	-	?	.	-	35µM
COc1ccccc1N1N=C(C(=O)c2ccccc2)C2C(=O)N(c3ccc(Br)cc3)C(=O)C21 (stereo not drawn)	45µM	-	?	-	?	?
O=C1CSC(c2ccccn2)N1c1ccc(Cl)c(Cl)c1 (stereo not drawn)	-	-	-	-	-	-
Cc1oc2c(c1C(=O)c1ccc(Cl)cc1)C(=O)C(=O)c1ccccc1-2	-	-	-	-	-	?
O=S(=O)(Nc1c(S(=O)(=O)c2ccccc2)c2nc3ccccc3nc2n1C1CCCCC1)c1ccccc1	?	-	40µM	-	-	3.2µM
Cc1ccc(Cl)c2sc(N3CCN(C(=O)c4ccco4)CC3)nc12	-	-	-	-	100µM	-
COc1ccccc1CNc1ncnc2cc(Cl)ccc12	-	-	-	-	-	-
CC(C)(C)CNC(=O)c1cccc2c1C(=O)c1ccc(-c3cc4ccccc4o3)cc1S2(=O)=O	-	100µM	?	-	-	-
O=C1S/C(=C/c2ccc(N3CCOCC3)o2)C(=O)N1Cc1ccc(F)cc1	-	?	-	-	-	14µM
Cc1ccc(S(=O)(=O)NN2C(=O)/C(=C/c3cccc(F)c3)SC2=S)cc1	32µM	-	?	-	-	-
COc1ccc(OC)c(C=C2CCc3ccccc3C2=O)c1	?	-	-	.	-	.
c1ccc(-c2cnn3c(-c4ccccc4)c(-c4ccccc4)nc3n2)cc1	-	89µM	-	?	13µM	1.4µM

Bioassay records from PubChem.
